Measured values: the supplement of paper PMC10849652
The full data set covers some 8,800 targets. This sample favours those with a hit. About 0.5% of all pairs of compound and target were hits.

What was measured:
Experiment in all cases: log2 fold change, soluble protein after heating vs DMSO (PISA); higher = thermal stabilisation; K562 lysate, 10 uM; active = over 0.2 and 3.5 SD of the protein, either way, in both replicates (recomputed)
[1] = compound: C1=CC=C(C=C1)[C@H](COC2=CC3=C(C=C2)NC(=O)N3)NC(=O)C4=CC=CN(C4=O)CC5=CC(=C(C=C5)F)F
Procedure, shortened: (§1)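 Following dounce homogenisation of K562 pellets in PBS pH 7.4 with 1 mM MgCl2, crude extract at 1 mg/mL protein was incubated for 30 min with 10 μM compound. Aliquots were then heated for 3 min over 48°C-58°C and pooled, NP-40 was added to 0.5% at 4°C, and soluble protein was recovered as the supernatant at 21,000xg for 90 min. Channel-sum-equalised TMTpro 16plex LC-MS/MS quantified this protein. Each value, from duplicates, is a log-two fold change in thermal stability relative to solvent controls.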

[2] = compound: CC1=C(SC2=C1C(=N[C@H](C3=NN=C(N32)C)CC(=O)N)C4=CC=C(C=C4)Cl)C
Procedure, shortened: as §1

[3] = compound: CC1=C2C(=CC=C1)N=C(N(C2=O)C3=CC=CC=C3C)CN4C=NC5=C(N=CN=C54)N
Procedure, shortened: as §1

[4] = compound: Cc1sc2c(c1C)C(c1ccc(Cl)cc1)=N[C@@H](CC(=O)OC(C)(C)C)c1nnc(C)n1-2
Procedure, shortened: as §1

[5] = compound: c1ccc([C@@H]2C[C@H]2NC2CCNCC2)cc1
Procedure, shortened: as §1

Measured: log2 fold change

TMOD1 (UniProt P28289)
UniProt P28289, sequence (P28289 whole entry, looked up): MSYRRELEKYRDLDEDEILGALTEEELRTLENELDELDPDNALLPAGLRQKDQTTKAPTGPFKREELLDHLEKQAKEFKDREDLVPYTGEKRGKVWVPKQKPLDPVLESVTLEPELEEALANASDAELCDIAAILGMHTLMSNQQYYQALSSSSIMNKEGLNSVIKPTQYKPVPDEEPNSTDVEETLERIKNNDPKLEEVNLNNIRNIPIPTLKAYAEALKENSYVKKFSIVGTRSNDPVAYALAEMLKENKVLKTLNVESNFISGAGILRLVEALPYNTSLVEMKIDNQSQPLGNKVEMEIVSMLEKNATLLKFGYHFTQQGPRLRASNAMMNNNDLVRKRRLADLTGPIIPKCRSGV
inactive: [1] -0.003 | [2] 0.021 | [3] 0.043 | [4] 0.017 | [5] 0.002

TJP1 isoform 2 (UniProt Q07157)
inactive: [1] 0.048 | [2] 0.02 | [3] 0 | [4] 0.061 | [5] -0.009

TUT4 (UniProt Q5TAX3)
inactive: [1] -0.032 | [2] -0.024 | [3] 0.035 | [4] 0.009 | [5] -0.021

UBAP2L isoform 5 (UniProt Q14157)
UniProt Q14157, sequence (Q14157 whole entry, looked up): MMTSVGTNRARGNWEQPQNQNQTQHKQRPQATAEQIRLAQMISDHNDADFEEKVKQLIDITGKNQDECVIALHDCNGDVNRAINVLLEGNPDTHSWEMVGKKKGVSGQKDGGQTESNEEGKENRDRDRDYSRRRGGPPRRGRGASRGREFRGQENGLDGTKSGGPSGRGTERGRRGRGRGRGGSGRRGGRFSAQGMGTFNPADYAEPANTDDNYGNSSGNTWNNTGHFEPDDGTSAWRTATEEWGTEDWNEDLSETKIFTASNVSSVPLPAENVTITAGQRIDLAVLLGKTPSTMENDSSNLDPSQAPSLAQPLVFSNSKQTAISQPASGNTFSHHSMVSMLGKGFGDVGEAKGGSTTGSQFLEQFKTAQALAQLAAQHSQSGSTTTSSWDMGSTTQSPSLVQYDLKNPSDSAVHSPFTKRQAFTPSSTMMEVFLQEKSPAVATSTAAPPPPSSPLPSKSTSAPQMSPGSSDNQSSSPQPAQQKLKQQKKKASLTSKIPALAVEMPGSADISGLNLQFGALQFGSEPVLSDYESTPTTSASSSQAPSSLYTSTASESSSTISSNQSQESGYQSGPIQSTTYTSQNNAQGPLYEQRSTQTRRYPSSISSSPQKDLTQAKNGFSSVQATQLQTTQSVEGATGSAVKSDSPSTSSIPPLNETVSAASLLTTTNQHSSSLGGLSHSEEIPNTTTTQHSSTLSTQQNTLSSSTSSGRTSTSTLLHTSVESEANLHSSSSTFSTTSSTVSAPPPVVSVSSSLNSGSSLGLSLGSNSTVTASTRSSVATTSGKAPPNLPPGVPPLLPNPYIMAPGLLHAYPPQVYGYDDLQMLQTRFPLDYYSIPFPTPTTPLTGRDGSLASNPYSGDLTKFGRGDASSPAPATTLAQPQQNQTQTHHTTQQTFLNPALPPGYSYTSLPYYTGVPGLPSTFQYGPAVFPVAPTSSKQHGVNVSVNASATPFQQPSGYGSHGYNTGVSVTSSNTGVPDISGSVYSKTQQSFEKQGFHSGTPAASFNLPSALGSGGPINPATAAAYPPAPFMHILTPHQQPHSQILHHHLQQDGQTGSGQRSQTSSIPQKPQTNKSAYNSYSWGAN
inactive: [1] -0.047 | [2] 0.049 | [3] -0.022 | [4] 0.029 | [5] -0.004

TOPBP1 (UniProt Q92547)
UniProt Q92547, sequence (Q92547 whole entry, looked up): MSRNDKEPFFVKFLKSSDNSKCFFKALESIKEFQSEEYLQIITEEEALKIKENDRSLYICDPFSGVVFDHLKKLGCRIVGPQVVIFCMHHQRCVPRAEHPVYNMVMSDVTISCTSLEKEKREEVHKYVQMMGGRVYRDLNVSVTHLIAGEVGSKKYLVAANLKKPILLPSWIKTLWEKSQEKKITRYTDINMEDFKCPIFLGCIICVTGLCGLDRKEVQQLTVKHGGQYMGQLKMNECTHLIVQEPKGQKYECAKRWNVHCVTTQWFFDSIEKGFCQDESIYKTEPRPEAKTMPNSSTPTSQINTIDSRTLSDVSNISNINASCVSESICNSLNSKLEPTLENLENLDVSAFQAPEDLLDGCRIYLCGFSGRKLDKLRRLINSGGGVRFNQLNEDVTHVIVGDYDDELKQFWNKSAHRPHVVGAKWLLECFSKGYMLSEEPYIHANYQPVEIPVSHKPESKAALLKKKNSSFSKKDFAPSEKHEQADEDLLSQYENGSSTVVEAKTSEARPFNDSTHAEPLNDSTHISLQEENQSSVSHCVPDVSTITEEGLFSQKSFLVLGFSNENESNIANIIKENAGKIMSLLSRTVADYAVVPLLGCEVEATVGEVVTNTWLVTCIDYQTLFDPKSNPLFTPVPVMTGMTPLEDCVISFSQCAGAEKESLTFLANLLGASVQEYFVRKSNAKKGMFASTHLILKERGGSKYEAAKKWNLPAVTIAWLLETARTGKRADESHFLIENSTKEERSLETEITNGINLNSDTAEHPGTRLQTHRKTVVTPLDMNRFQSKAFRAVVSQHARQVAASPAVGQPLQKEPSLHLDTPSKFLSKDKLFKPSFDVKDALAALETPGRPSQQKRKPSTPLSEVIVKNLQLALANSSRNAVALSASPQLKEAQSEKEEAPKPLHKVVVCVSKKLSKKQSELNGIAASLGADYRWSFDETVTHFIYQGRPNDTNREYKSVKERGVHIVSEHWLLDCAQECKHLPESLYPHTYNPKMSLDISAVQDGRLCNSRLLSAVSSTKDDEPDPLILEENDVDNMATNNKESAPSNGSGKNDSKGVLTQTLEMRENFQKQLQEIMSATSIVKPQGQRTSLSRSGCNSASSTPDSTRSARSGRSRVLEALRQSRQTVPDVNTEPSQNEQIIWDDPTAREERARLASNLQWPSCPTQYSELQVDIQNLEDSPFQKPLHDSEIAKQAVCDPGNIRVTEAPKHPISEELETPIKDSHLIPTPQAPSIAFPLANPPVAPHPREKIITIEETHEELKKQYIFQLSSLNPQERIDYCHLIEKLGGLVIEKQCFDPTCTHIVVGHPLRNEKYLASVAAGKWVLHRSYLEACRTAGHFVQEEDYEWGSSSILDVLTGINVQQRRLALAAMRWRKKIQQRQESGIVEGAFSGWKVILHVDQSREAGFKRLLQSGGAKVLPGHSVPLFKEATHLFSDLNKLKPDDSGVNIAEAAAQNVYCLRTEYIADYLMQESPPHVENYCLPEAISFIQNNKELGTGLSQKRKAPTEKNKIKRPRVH
inactive: [1] 0.012 | [2] 0.001 | [3] 0.026 | [4] -0.016 | [5] 0.099

THEMIS2 (UniProt Q5TEJ8)
UniProt Q5TEJ8, sequence (Q5TEJ8 whole entry, looked up): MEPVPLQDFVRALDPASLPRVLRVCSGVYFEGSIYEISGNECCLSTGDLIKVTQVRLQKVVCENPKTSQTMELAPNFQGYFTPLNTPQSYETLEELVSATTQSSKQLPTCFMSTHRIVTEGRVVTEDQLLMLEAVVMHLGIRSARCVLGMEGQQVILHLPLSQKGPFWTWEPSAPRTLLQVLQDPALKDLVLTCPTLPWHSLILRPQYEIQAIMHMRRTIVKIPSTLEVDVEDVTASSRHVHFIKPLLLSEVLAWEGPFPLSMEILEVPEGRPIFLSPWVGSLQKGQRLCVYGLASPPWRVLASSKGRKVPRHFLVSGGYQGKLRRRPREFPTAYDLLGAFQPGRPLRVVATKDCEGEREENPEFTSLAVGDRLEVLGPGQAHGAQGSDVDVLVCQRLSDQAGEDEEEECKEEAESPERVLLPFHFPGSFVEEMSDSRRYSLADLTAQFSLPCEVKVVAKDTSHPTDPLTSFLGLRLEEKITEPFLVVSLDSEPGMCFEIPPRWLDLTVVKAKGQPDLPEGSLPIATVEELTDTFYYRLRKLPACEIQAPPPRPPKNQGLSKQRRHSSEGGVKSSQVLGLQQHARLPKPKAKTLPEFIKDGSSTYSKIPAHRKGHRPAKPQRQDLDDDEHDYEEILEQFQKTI
inactive: [1] 0.046 | [2] 0 | [3] 0.019 | [4] 0.052 | [5] -0.054

TUBA4A (UniProt P68366)
UniProt P68366, sequence (P68366 whole entry, looked up): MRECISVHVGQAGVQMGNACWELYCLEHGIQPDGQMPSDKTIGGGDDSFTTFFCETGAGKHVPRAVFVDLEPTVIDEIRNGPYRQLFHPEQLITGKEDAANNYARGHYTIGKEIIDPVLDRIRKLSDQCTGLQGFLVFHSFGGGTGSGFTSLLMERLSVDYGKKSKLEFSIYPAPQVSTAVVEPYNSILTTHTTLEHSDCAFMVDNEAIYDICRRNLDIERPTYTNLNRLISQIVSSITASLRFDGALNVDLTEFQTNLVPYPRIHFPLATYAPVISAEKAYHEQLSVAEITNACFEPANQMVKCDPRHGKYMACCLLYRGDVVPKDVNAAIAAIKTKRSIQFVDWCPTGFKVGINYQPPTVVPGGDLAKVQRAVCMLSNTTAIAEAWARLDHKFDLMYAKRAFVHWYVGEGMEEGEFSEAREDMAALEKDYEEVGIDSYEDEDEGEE
inactive: [1] -0.068 | [2] 0.013 | [3] 0.03 | [4] -0.024 | [5] 0.019

TOX4 (UniProt O94842)
UniProt O94842, sequence (O94842 whole entry, looked up): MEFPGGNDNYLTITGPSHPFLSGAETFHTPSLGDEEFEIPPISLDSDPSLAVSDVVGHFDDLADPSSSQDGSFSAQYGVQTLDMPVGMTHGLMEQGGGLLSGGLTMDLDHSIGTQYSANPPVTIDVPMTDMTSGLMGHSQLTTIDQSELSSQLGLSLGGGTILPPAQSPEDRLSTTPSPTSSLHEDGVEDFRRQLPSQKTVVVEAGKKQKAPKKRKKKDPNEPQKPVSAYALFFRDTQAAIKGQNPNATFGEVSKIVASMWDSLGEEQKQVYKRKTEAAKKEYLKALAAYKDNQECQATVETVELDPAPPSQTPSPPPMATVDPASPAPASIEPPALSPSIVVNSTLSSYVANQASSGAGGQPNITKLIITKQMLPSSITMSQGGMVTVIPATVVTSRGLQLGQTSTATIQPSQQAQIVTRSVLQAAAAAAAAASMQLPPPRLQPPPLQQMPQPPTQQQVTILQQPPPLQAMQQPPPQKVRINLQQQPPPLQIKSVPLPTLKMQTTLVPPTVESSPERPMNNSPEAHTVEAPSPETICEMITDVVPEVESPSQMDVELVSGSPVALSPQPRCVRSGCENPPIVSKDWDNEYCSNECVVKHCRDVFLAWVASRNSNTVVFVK
inactive: [1] -0.011 | [2] 0.001 | [3] -0.021 | [4] -0.019 | [5] -0.146

UBL5 (UniProt Q9BZL1)
UniProt Q9BZL1, sequence (Q9BZL1 whole entry, looked up): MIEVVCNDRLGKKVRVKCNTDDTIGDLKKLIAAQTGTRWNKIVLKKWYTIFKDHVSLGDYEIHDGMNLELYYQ
inactive: [1] 0.063 | [2] 0.008 | [3] -0.06 | [4] 0.005 | [5] -0.167
